Data taken from ChEMBL document CHEMBL3988442, “University of Dundee, Small-Polar-MMV Screening Library” (2021).
Hit rate of the full screen: of about 48,000 compounds, about 13,000 (27%) showed an effect of 50% or more. The list shows a part of the results.

Test system: Wolbachia pipientis
Experiment: Anti-Wolbachia Cell-Based Screen
Type: functional
Set-up: scale not given: in the data most compounds retested in dose-response had high values
Conditions: 5 µM

Row | SMILES | Percent Effect [%]
1 | Cc1nc(C2CCCN2C(=O)CCCn2cccn2)no1 (stereo not given) | 80.92
2 | CC(C)(C)CN1CCC[C@H]1c1nc(-c2cncnc2N)no1 | -5.651
3 | Cc1ncc(-c2ccnc(NCCO)n2)c(C2CCCCC2)n1 | 70.45
4 | CC(C)Oc1cccc(CC(=O)N(CC(N)=O)C2CCCC2)c1 | -6.842
5 | COc1ccc(CN2CCC(O)CC2)c(OC)c1 | -14.46
6 | CS(=O)(=O)N1CCCCCC1C1CCN(c2ncccc2C#N)CC1 (stereo not given) | -0.7273
7 | CN(C)c1cc(CNC(=O)c2cccnc2O)ccn1 | 123.9
8 | CCN1CCO[C@@H]2CN(C(=O)COC3CCCC3)C[C@@H]2C1.O=C(O)C(F)(F)F | 2.686
9 | CCc1n[nH]c(C2CN(C(=O)c3cscn3)CCO2)n1 (stereo not given) | 131.5
10 | CC(C)N(C)C(=O)C1=NOC2(CCN(C(=O)c3ccncc3)C2)C1 (stereo not given) | 5.935
11 | CCC[C@H]1CN(Cc2cscn2)C[C@@H]1NC(=O)C1(COC)CCC1 | 6.083
12 | Cc1cc(C)n(CC2CN(CC3CCCC3)CCO2)n1 (stereo not given) | 115
13 | Cc1cc(C)nc(NCCSc2cnn[nH]2)n1 | 5.167
14 | CCn1ccnc1CN1CCC(CCC(=O)Nc2ccccc2Cl)CC1 | 11.39
15 | COCC(=O)N1CCN(C)c2ncccc2C1 | 4.839
16 | Cc1ccc(N2CCCN(C(=O)CC3CCCO3)CC2)nn1 (stereo not given) | 4.405
17 | COCCN1CCc2ncnc(-c3ccccc3)c2CC1.O=C(O)C(F)(F)F | 98.59
18 | OCCCN1CCCC1c1nc(Cc2ccc(F)cc2)no1 (stereo not given) | -4.354
19 | CC1=C[C@@H](CN2CCC(CO)CC2)[C@H](C(C)C)C[C@H]1Cc1nnc(C)o1 | -9.335
20 | N#Cc1nccnc1N1CCC(OCCCc2ccccc2)C1 (stereo not given) | 1.367

Row | SMILES | Percent Effect [%]
21 | CN(c1ncc(S(N)(=O)=O)s1)C1CCc2ccccc2C1 (stereo not given) | 1.957
22 | O=C(O)C(F)(F)F.O=C1CC2(CCCCN2C(=O)c2ccncc2)CN1CC1CC1 (stereo not given) | 106.2
23 | CC(C)=CCS(=O)(=O)Cc1ccn(-c2cccc(F)c2)n1 | -8.164
24 | Cc1ccc(C(=O)N2CC[C@@H]3[C@H]2CCC(=O)N3CC2CC2)o1 | 4.088
25 | O=C(c1cnc(-c2ccccc2)s1)N1CCOC2(CCCC2)C1 | -9.958
26 | CSC1(CNC(=O)NCc2sccc2C)CCOCC1 | -11.79
27 | CC(C)=CCN1CCC2(CC1)c1ccccc1[C@@H](N1CCSCC1)[C@@H]2O | 17.95
28 | CCn1ncc2c1C(COC)N(C(=O)c1cscn1)CC2.O=C(O)C(F)(F)F (stereo not given) | 99.84
29 | NC(=O)CN1CCC(Nc2ccnc3ccc(Cl)cc23)CC1 | 13.98
30 | CCNc1cc2c(nn1)CCN(C(=O)c1cccc3c1OCO3)C2 | 107.3
31 | COCCn1cnnc1Cn1ccnc1-c1ccoc1 | 3.29
32 | CNC(=O)COc1cccc(CNCc2c(C)noc2C)c1 | -88.14
33 | CCN(CC)C(=O)CNS(=O)(=O)c1cc(Br)ccc1F | 7.808
34 | Cc1nc(N)cc(C2CCN2CCOc2ccccc2)n1 (stereo not given) | 153.2
35 | CCc1cc(C(=O)NCC2CCN(Cc3ccncc3)CC2)on1 | 4.058
36 | COc1ccc2c(c1)OCC(Cc1ccc(CN)cn1)C2 (stereo not given) | -20.89
37 | O=C(CCc1ccco1)NS(=O)(=O)Cc1ccon1 | -7.253
38 | O=C(NCc1ccncc1)N(Cc1ccccc1F)C1CC1 | 1.311
39 | O=C(Cn1cnc(-c2cccs2)cc1=O)Nc1cccnc1 | 14.09
40 | CN(C)CCO[C@H]1C[C@@H](O)C12CCN(c1cnccn1)CC2 | 0.5833

Row | SMILES | Percent Effect [%]
41 | Cn1cncc1C(=O)N1CCCC(c2ccn[nH]2)C1 (stereo not given) | 108.7
42 | O=C(O)C(F)(F)F.c1cnc(N2CCO[C@H]3CN(Cc4cc[nH]n4)C[C@H]32)cn1 | -10.59
43 | CN1C(=O)C(c2cccnc2)CC12CCN(CCO)CC2 (stereo not given) | 110.9
44 | CCCc1ccc(CN2CCN(C(=O)NCC)[C@H]3CS(=O)(=O)C[C@H]32)o1 | -11.9
45 | CC(C)CN1CCc2[nH]cnc2C12CCN(C(=O)c1ccnn1C)CC2 | -2.92
46 | COc1cccc([C@H]2CN(CCCS(=O)(=O)N(C)C)C[C@@H]2N)c1 | -12.77
47 | COc1ccc(NC(=O)CSc2ccc3nncn3n2)c(OC)c1 | 116.1
48 | COCC(=O)N1CCC(C(=O)Nc2ccc(C(C)=O)cc2)CC1 | -27.44
49 | COCCN1C(=O)[C@H]2CC[C@@H]1CN(Cc1nnc(C3CC3)o1)C2 | 101
50 | CCN(Cc1cnn(CC)c1)C(=O)CN1C(=O)CCc2ccccc21 | -11.46
51 | CCNC(=O)N(C)C(c1cccc(F)c1)c1ccccn1 (stereo not given) | 4.567
52 | CNC(=O)C1CCCN1c1nc(C)c2ccccc2n1 (stereo not given) | 9.069
53 | CC(C)CN1CC(C(=O)N(C)CCc2cn[nH]c2)CC1=O (stereo not given) | -9.129
54 | Cc1nccc(N2C[C@@H](CN3CCCC3)[C@@H](CO)C2)n1 | 109.4
55 | Cc1nn(C)c(C)c1C1COCCN1C(=O)c1ccc(Cl)o1 (stereo not given) | 70.94
56 | Cc1cccc(C)c1OC1CN(Cc2cnc(N3CCOCC3)nc2)C1 | -7.257
57 | Cc1cc(C(=O)N2C[C@@H](C(=O)O)[C@H](c3ccccc3C)C2)c(C)o1 | -7.74
58 | COc1cccc2[nH]cc(CCNC(=O)N3CCCC3CO)c12 (stereo not given) | -6.356
59 | CS(=O)(=O)NC1CCN(Cc2coc(-c3ccccc3)n2)CC1 | -0.3699
60 | c1ccc(C2CN(CCc3ccncc3)CCO2)cc1 (stereo not given) | 114.6
